A short description of test [1]: anti-His antibody binders, primary screen, artefact control for SMM control protein annotation, biochemical, small-molecule microarray, 635 nm fluorescence (AID 1128).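 Also: score merges feature fluorescence with signal-to-noise for each printed compound spot.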 Particulars: anti-His Alexa647 antibody binding, higher = more signal.
Test [2] relates to Human papillomavirus type 1a E7 protein (residues 1-88). As to the kind of experiment: HPV1a E7 small-molecule binders, primary screen, biochemical, small-molecule microarray, residues 1-88, 635 nm (AID 1129). Particulars: small-molecule microarray binding, fluorescence 635 nm; higher = more signal.
Test [3] deals with Focal adhesion kinase 1 (Homo sapiens) (UniProt Q05397). As to the kind of experiment: small-molecule microarray binders of FAK, primary screen, biochemical, 635/667 nm fluorescence, BSA, DTT (AID 1130).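 Also: composite of spot emission at 667 nm and signal to noise over triplicate slides.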 Particulars: PTK2 binding, 635 nm fluorescence, higher = more signal.
Test [4] relates to Fibrinogen (Alexa647-labelled). As to the kind of experiment: fibrinogen binders on compound microarrays, profiling panel, artefact control for SMM control-protein annotation, biochemical, small-molecule microarray, 635/667 nm fluorescence (AID 1131).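 Also: z-score merges 667 nm fluorescence with per-spot signal-to-noise over triplicate slides.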 Particulars: fibrinogen-A647 binding fluorescence, higher = more signal.
Test [5] has as its target Follistatin (Homo sapiens) (UniProt P19883). As to the kind of experiment: follistatin binders on small-molecule microarrays, primary screen, biochemical, small-molecule microarray, 635/667 nm fluorescence (AID 1132). Particulars: FST binding, 635 nm fluorescence, higher = more signal.
Test [6] deals with Fibroblast growth factor 2 (Homo sapiens) (UniProt P09038). As to the kind of experiment: FGF2 binders on small-molecule microarrays, primary screen, biochemical, small-molecule microarray, 635/667 nm fluorescence (AID 1133). Particulars: small-molecule microarray binding, FGF2, fluorescence 635/667; higher = more signal.
A short description of test [7]: mitochondrial membrane potential change in A549 cells, profiling panel, cell-based, JC-1 fluorescence, basal, 24 h, 100 nL (AID 1138).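 Also: A549 lung adenocarcinoma cells under basal conditions with no added stimulus; test concentration not given here.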 Particulars: higher = more signal.
A further test has as its system Lefty1. As to the kind of experiment: Lefty1 binders on small-molecule microarrays, primary screen, biochemical, small-molecule microarray, 635/667 nm fluorescence (AID 1139). Particulars: small-molecule microarray binding, fluorescence 635/667; higher = more signal.
The subject of test [8] is wheat germ agglutinin (Triticum aestivum), Alexa647-labelled. As to the kind of experiment: wheat germ agglutinin binders on compound microarrays, profiling panel, artefact control for SMM control-protein annotation, biochemical, small-molecule microarray, 635/667 nm fluorescence (AID 1140).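 Also: score merges 667 nm feature emission with signal to noise over triplicate slides.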 Particulars: WGA-A647 binding, 635 nm fluorescence, higher = more signal.
Test [9] has as its target Luciferin 4-monooxygenase (Photinus pyralis) (UniProt P08659). As to the kind of experiment: firefly luciferase enzyme inhibitors, primary screen, biochemical, luminescence, purified enzyme, 2006 set (AID 1141).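 Also: cell-free assay with purified firefly luciferase at 100 ng per well in PBS; test concentration not given here.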 Particulars: SteadyGlo luminescence, 30 min, higher = more signal, called active from +8 up or from −8 down.
Test [10] deals with Wnt5a (protein binding on small-molecule microarray). As to the kind of experiment: Wnt5a binders on small-molecule microarray, primary screen, biophysical, 635/667 nm fluorescence (AID 1142).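 Also: fluorescence read at 667 nm with signal to noise per printed feature.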 Particulars: 635 nm fluorescence, higher = more signal.
Test [11] is described as follows: cell viability in Huh7 cells, primary screen, cytotoxicity control for HCV replication inhibitor project, CellTiter-Glo luminescence, basal, 48 h (AID 1143).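 Also: Huh7 hepatoma cells carrying a hepatitis C replication reporter with no stimulus; test concentration not given here.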 Particulars: Huh7 HCV replicon, higher = more signal, called active from +8 up or from −8 down. In general terms: ATP-based viability assays read luminescence as a measure of living cells.
A short description of test [12]: P. aeruginosa biofilm formation inhibitors, primary screen, PAO1 strain, BacTiter-Glo luminescence, LB-PBS (AID 1144). Particulars: 12 h, higher = more signal.
Test [13] in a line: CREB reporter modulators without forskolin, primary screen, cell-based, PC12, CRE-LacZ reporter, unstimulated (AID 1145). Particulars: no forskolin, luminescence, 4.5 h, higher = more signal, called active from +8 up or from −8 down.
The nature of test [14]: CREB reporter modulators under forskolin, primary screen, cell-based, PC12, CRE-LacZ reporter, forskolin-stimulated (AID 1146).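 Also: PC12 cells with 6xCRE LacZ reporter stimulated by forskolin 10 µM; beta-galactosidase reporter signal reflecting CREB driven transcription.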 Particulars: luminescence, 4.5 h, higher = more signal, called active from +8 up or from −8 down.
For test [15], the target named is Streptavidin (Streptomyces avidinii) (UniProt P22629). As to the kind of experiment: streptavidin binders on small-molecule microarray, primary screen, artefact control for SMM compound annotation, biophysical, 635/667 nm fluorescence (AID 1147).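 Also: signal reflects streptavidin binding to arrayed compounds as a control protein.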 Particulars: streptavidin binding, higher = more signal.
Test [16] is described as follows: small-molecule binders of probe aInhba, primary screen, biochemical, small-molecule microarray, 635/667 nm fluorescence (AID 1148).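 Also: score merges 667nm spot fluorescence with signal-to-noise for antibody binding to printed compounds.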 Particulars: higher = more signal.
Test [17] addresses Torsin-1A (Homo sapiens) (UniProt O14656). As to the kind of experiment: torsin A binders from cell lysate, primary screen, small-molecule microarray, wild-type, 635/667 nm (AID 1149). Particulars: COS7 hTOR1A-WT lysate, 635 nm fluorescence, higher = more signal.
The target is the same in test [18]. As to the kind of experiment: small-molecule binders of mutant TOR1A in lysate, primary screen, cell lysate, small-molecule microarray, COS7 lysate, 635/667 nm fluorescence (AID 1150).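 Also: score pools 667 nm emission and signal to noise measuring lysate protein binding.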 Particulars: COS7 hTOR1A mutant lysate, 635 nm fluorescence, higher = more signal.
Test [19] concerns Sonic hedgehog protein (Shh). As to the kind of experiment: small-molecule binders of Shh protein, primary screen, biochemical, small-molecule microarray, 635/667 nm fluorescence (AID 1151).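 Also: Shh protein binding to compounds spotted on small-molecule microarray slides; score combines spot fluorescence intensity with signal-to-noise across triplicate slides.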 Particulars: small-molecule microarray binding, 635 nm fluorescence; higher = more signal.

Consider 5 molecules from PubChem BioAssay.

Active and inactive are the calls of the source. Unless noted, no rule for the calls is given here.

Sequence of Luciferin 4-monooxygenase (Photinus pyralis) (P08659 whole entry, looked up): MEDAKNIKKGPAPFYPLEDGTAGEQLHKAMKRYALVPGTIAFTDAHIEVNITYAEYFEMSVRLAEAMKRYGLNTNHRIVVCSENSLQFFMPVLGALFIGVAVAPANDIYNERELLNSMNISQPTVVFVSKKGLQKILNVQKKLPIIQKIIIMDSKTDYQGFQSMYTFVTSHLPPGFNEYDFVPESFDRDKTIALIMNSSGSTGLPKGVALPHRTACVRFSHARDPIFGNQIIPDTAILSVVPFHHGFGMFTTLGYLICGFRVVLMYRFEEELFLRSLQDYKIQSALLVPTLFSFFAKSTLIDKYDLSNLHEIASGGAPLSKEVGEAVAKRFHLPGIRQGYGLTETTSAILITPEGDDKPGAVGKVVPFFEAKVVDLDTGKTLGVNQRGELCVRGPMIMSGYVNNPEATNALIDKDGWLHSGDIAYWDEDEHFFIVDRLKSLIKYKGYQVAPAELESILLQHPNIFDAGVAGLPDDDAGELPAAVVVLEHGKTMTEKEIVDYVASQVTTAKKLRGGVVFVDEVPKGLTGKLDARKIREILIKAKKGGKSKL
Sequence of Fibroblast growth factor 2 (Homo sapiens) (P09038 whole entry, looked up): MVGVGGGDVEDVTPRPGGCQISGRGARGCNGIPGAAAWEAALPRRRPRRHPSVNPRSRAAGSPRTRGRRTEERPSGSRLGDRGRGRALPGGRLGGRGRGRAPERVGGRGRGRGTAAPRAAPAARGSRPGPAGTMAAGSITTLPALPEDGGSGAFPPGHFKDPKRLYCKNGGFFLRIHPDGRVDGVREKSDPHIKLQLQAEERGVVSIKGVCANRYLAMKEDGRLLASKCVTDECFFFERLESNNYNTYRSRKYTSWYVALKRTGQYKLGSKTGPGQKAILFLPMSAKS
Sequence of Follistatin (Homo sapiens) (P19883 whole entry, looked up): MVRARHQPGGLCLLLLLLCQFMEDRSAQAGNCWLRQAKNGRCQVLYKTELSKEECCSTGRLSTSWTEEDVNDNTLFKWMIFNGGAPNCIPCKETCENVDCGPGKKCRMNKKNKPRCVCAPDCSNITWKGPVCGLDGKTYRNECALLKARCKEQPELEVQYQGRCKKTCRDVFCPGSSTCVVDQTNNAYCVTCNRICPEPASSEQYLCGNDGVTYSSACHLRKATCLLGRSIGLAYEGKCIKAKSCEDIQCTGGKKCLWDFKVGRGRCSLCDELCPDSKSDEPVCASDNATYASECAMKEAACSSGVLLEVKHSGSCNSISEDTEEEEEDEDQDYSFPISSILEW
Sequence of Streptavidin (Streptomyces avidinii) (P22629 whole entry, looked up): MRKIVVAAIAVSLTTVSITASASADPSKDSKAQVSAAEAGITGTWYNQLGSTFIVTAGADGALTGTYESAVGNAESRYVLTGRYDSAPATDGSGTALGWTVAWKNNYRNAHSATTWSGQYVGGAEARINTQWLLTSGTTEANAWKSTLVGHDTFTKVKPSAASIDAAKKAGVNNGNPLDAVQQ
Sequence of Torsin-1A (Homo sapiens) (O14656 whole entry, looked up): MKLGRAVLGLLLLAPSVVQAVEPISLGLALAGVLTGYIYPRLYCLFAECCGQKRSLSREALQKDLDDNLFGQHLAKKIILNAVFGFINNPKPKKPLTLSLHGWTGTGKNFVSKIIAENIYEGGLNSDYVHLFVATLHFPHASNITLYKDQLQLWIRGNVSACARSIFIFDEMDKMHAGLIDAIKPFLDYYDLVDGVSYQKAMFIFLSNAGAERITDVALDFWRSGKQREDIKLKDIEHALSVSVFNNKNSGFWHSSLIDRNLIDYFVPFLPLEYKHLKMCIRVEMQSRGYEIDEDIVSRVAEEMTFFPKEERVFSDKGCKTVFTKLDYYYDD
Sequence of Focal adhesion kinase 1 (Homo sapiens) (Q05397 whole entry, looked up): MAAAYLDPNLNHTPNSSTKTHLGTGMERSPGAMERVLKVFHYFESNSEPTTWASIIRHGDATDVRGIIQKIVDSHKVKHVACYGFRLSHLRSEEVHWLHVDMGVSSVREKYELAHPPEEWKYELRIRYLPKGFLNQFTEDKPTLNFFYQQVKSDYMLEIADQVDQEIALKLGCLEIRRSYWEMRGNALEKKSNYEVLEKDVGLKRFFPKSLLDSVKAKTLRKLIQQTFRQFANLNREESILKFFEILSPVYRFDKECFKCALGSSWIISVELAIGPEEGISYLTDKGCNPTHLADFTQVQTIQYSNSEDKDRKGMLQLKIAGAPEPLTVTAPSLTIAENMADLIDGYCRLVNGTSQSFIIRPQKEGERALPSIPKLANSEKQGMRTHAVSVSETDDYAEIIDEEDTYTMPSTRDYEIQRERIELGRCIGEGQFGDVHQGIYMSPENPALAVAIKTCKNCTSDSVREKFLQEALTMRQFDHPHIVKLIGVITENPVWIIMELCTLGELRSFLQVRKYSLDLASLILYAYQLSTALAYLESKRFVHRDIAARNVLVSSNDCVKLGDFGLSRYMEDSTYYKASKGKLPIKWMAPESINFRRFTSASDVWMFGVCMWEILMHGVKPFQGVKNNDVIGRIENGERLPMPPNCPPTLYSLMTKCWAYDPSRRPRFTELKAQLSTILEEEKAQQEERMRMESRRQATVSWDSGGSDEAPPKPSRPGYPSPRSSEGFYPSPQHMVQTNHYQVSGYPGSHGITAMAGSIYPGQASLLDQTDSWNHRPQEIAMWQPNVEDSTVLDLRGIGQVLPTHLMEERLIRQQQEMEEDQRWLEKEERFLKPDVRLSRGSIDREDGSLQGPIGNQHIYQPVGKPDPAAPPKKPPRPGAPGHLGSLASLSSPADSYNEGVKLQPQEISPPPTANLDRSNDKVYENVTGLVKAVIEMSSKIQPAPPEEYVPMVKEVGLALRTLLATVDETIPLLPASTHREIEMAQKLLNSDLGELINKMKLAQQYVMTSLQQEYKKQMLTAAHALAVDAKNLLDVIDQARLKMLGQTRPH

With `COC(=O)[C@@]1(Cc2ccc(OC)cc2)[C@H]2c3cc(C(=O)N4CCCC4)n(CCc4ccc(O)c(O)c4)c3C[C@H]2CN1C(=O)c1ccccc1`, the composite z-score in test [1] is 2.44; in test [2], 1.17; in [3] it was 0.384; in [4], 0.421; in test [5], 0.442; in test [6], -0.736. The composite z-score in the test with Lefty1 was -0.958; in test [8], 1.22; in test [10], -0.0111; in test [15], 0.27; in test [16] it was 0.147; with Torsin-1A (Homo sapiens) [17], -0.252. The composite z-score with Torsin-1A (Homo sapiens) [18] is 0.641; in test [19] it was -0.349. Moreover, the z-score in [7] was -0.72; in [9], -7.43 (inactive); in test [11] it was -1.27 (inactive); in test [12], -0.128 (inactive); in test [13] it was 1.54 (inactive); in test [14], 0.706 (inactive).

Regarding `[N-]=[N+]=NCc1ccccc1C[C@@]1(C(=O)NCC(O)CO)N=C(c2ccc(OCCCO)cc2)O[C@@H]1c1ccccc1` (stereo not given in full), the composite z-score is 1.86 in test [1]; 0.0034 in test [2]; -0.225 in test [3]; -0.513 in [4]; 0.602 in [5]; -0.287 in [6]. Moreover, the composite z-score with Lefty1 is -1.7; in test [8], 0.276; in test [10], 0.423; in test [15], -0.0302; in test [16], 0.0377; in the test with Torsin-1A (Homo sapiens) [17] it was 0.237. Moreover, the results for the composite z-score (with Torsin-1A (Homo sapiens) [18]; in test [19]) were 1.14 and -0.982, respectively. For the same molecule, the z-score is 0.663 in [7]; -1.69 (inactive) in [9]; -4.03 (inactive) in [11]; 0.141 (inactive) in [12]; 1.8 (inactive) in [13]; 0.617 (inactive) in test [14].

In the case of `CC(C)[C@@H](C(=O)O)n1cc(C2(O)CCCCC2)nn1`, the composite z-score was 0.948 in test [1]; 1.1 in test [2]; 0.167 in [3]; 0.598 in [4]; 0.486 in [5]; 0.2 in test [6]. The composite z-score in the test on Lefty1 was 0.528; in test [8], 0.0063; in test [10], 0.265; in test [15], 0.306; in [16] it was -0.101; with Torsin-1A (Homo sapiens) [17], -0.0244. Moreover, the composite z-score with Torsin-1A (Homo sapiens) [18] stood at 0.404; in [19], 0.151. Moreover, the z-score was 0.0494 in test [7]; 0.983 (inactive) in [9]; -0.671 (inactive) in test [11]; -0.78 (inactive) in test [12]; -0.23 (inactive) in [13]; -0.669 (inactive) in [14].

As to `COCCOC(=O)N1C(=O)[C@@]2(c3cc(C#CC4(O)CCCCCC4)ccc31)[C@H](c1ccccc1OCCO)N1[C@H](c3ccccc3)[C@H](c3ccccc3)OC(=O)[C@H]1[C@@H]2C(=O)N1CCc2cc(OC)c(OC)cc2C1`, the composite z-score was found to be 2.27 in [1]; 1.23 in test [2]; 0.669 in test [3]; 0.895 in test [4]; 0.653 in [5]; 0.461 in test [6]. For the same molecule, the composite z-score was 0.8 in the test with Lefty1; 0.632 in [8]; 0.305 in test [10]; 0.738 in test [15]; -0.0496 in [16]; 0.0651 with Torsin-1A (Homo sapiens) [17]. Also, the composite z-score in the test with Torsin-1A (Homo sapiens) [18] stood at 0.336; in test [19] it was 1.11. Further, the z-score in test [7] is -0.932; in test [9], -0.022 (inactive); in [11], -3.17 (inactive); in [12], -0.665 (inactive); in [13], -1.29 (inactive); in test [14], 1.03 (inactive).

With `C=CCN1C(=O)[C@]2(Cc3ccccc3)N=C(c3ccc(OCCCO)cc3)O[C@@H]2c2ccccc21`, the composite z-score was 3.16 in test [1]; 1.2 in test [2]; 0.145 in [3]; 0.548 in test [4]; 1.37 in [5]; 1.56 in test [6]. Moreover, the composite z-score with Lefty1 turned out to be 0.816; in test [8], 0.663; in [10], 0.611; in [15], 0.752; in test [16], 0.13; with Torsin-1A (Homo sapiens) [17] it was 0.443. Besides, the values for the composite z-score (with Torsin-1A (Homo sapiens) [18]; in [19]) were 0.842 and 1.79, respectively. Further, the z-score in test [7] is 1.59; in test [9], -6.95 (inactive); in test [11], -3.85 (inactive); in test [12] it was 0.000807 (inactive); in [13], 2.97 (inactive); in test [14], -1.79 (inactive).
